The supplement of paper PMC10849652
Of roughly 7,900 targets only a part is listed; those with a hit were picked by preference. About 0.6% of all pairs of compound and target were hits. Values without a mark were called inactive.

Columns and labels:
Test in all cases: log2 fold change, soluble protein after heating vs DMSO (PISA); higher = thermal stabilisation; K562 cells, 10 uM, 30 min; active = over 0.2 and 3.5 SD of the protein, either way, in both replicates (recomputed)
bafetinib = compound: Cc1ccc(NC(=O)c2ccc(CN3CC[C@H](N(C)C)C3)c(C(F)(F)F)c2)cc1Nc1nccc(-c2cncnc2)n1 [bafetinib]
Summary of the method: (§1)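 Soluble protein was quantified by TMTpro 16plex LC-MS/MS after channel sums were equalised. It was obtained as the supernatant after 21,000xg for 90 min from pooled aliquots of K562 cells (2×10^6 cells/mL, 10 μM compound, 30 min) heated for 3 min across 48°C-58°C and extracted in PBS with 0.5% NP-40 at 4°C. Thermal stability values are relative to control samples and come from duplicates. They are given as log2 fold changes.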

[1] = compound: Cc1cccc(CC(=O)N2CCc3c2ccc(-c2cn(C)c4ncnc(N)c24)c3F)n1
Summary of the method: as §1

nilotinib = compound: Cc1cn(-c2cc(NC(=O)c3ccc(C)c(Nc4nccc(-c5cccnc5)n4)c3)cc(C(F)(F)F)c2)cn1 [nilotinib]
Summary of the method: as §1

[2] = compound: Cc1nc(Nc2n[nH]c3c2CN(C(=O)N[C@H](CN(C)C)c2ccccc2)C3(C)C)c2sccc2n1
Summary of the method: as §1

dasatinib = compound: Cc1nc(Nc2ncc(C(=O)Nc3c(C)cccc3Cl)s2)cc(N2CCN(CCO)CC2)n1 [dasatinib]
Summary of the method: as §1

[3] = compound: Cc1ncc(-c2ccnc(Nc3ccc(S(C)(=O)=O)cc3)n2)n1C(C)C
Summary of the method: as §1

[4] = compound: Cn1cc(-c2ccc3c(c2)CCN3C(=O)Cc2cccc(C(F)(F)F)c2)c2c(N)ncnc21
Summary of the method: as §1

[5] = compound: Cn1cc(-c2ccc3nnc(C(F)(F)c4ccc5ncccc5c4)n3n2)cn1
Summary of the method: as §1

tipifarnib = compound: Cn1cncc1[C@@](N)(c1ccc(Cl)cc1)c1ccc2c(c1)c(-c1cccc(Cl)c1)cc(=O)n2C [tipifarnib]
Summary of the method: as §1

mubritinib = compound: FC(F)(F)c1ccc(/C=C/c2nc(COc3ccc(CCCCn4ccnn4)cc3)co2)cc1 [mubritinib]
Summary of the method: as §1

Chain of UniProt Q9NP79 (Q9NP79 whole entry, looked up): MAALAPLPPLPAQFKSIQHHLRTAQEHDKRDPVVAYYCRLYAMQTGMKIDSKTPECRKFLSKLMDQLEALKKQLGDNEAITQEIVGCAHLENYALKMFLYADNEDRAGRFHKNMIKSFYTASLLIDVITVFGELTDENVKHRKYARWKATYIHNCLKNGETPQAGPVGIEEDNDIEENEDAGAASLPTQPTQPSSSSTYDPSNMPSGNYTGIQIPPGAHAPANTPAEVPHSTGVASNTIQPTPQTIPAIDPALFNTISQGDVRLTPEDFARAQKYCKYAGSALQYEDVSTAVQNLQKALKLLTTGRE
Chain of UniProt Q16881 (Q16881 whole entry, looked up): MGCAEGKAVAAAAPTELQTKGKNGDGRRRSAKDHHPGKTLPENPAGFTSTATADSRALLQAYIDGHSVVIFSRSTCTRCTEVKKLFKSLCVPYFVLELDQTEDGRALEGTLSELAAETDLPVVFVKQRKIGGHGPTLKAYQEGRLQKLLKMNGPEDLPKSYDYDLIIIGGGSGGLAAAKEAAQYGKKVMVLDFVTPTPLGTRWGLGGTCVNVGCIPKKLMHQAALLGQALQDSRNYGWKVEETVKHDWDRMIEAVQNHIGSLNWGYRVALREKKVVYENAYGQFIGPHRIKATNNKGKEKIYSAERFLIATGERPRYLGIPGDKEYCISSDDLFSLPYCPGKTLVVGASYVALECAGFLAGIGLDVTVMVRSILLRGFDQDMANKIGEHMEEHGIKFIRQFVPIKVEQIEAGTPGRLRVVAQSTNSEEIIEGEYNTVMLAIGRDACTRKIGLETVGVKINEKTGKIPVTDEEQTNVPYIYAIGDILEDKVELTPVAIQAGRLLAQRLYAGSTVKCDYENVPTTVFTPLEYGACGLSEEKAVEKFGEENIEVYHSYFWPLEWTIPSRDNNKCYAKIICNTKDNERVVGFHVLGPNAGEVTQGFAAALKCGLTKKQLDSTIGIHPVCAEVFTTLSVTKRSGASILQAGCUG
Chain of UniProt Q5T3F8 (Q5T3F8 whole entry, looked up): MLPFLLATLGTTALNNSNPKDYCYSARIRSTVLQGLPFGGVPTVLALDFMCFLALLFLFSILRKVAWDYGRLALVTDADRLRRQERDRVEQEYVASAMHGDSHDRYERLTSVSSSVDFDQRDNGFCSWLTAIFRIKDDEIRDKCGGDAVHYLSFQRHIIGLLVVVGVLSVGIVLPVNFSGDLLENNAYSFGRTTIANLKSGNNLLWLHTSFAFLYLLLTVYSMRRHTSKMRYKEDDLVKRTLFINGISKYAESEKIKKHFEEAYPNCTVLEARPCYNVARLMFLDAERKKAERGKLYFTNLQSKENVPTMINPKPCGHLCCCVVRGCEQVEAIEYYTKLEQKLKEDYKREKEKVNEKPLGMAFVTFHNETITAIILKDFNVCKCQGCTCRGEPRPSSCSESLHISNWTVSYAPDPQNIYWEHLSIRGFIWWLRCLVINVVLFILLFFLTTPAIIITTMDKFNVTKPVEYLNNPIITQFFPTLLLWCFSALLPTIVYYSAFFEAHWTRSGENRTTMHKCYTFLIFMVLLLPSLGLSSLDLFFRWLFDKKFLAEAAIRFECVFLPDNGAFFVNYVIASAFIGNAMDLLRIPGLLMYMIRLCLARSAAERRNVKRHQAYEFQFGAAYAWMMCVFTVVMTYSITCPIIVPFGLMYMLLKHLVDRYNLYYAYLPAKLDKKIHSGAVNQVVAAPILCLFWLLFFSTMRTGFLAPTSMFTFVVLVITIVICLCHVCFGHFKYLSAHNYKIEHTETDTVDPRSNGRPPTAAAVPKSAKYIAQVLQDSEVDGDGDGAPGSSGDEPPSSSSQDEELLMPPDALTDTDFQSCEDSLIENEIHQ
Chain of UniProt Q629K1 (Q629K1 whole entry, looked up): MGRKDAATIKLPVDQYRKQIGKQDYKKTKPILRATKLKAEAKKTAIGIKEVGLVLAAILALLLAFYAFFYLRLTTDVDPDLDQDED
Chain of UniProt P61960 (P61960 whole entry, looked up): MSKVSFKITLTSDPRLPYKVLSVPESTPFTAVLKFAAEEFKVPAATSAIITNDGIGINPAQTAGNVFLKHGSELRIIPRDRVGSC
Chain of UniProt Q9NQ34 (Q9NQ34 whole entry, looked up): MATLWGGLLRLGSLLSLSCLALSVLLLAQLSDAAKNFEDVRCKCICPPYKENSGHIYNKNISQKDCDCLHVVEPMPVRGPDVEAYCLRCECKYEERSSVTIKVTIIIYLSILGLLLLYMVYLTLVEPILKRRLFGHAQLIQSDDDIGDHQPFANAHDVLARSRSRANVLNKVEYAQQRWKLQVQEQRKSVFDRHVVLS
Chain of UniProt Q7Z3V4 (Q7Z3V4 whole entry, looked up): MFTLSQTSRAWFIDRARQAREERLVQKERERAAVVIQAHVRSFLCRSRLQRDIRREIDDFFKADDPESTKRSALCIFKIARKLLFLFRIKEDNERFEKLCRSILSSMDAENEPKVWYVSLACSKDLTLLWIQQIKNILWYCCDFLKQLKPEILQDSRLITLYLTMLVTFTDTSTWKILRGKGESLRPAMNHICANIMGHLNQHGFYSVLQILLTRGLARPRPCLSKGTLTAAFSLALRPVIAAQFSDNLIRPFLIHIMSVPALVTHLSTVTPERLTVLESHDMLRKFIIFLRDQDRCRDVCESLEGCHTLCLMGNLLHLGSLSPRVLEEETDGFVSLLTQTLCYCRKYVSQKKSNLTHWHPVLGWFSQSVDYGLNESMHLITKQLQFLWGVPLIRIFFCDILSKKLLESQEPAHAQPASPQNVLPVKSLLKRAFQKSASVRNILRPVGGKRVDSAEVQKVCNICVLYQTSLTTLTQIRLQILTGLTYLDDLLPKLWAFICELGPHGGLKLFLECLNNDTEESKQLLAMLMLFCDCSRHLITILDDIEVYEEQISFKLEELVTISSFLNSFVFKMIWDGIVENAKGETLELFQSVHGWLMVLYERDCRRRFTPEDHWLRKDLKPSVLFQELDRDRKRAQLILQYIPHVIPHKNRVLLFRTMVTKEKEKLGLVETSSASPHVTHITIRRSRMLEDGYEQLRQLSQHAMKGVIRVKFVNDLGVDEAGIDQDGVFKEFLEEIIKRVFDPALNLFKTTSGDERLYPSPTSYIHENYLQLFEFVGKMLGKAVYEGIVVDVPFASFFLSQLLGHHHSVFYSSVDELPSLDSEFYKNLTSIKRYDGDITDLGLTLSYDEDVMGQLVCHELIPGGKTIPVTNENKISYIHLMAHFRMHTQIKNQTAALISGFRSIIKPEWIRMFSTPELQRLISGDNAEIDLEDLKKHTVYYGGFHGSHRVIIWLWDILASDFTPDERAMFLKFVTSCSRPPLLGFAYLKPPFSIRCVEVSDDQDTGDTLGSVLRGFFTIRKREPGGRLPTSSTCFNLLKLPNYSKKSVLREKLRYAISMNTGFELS
Chain of UniProt Q9H270 (Q9H270 whole entry, looked up): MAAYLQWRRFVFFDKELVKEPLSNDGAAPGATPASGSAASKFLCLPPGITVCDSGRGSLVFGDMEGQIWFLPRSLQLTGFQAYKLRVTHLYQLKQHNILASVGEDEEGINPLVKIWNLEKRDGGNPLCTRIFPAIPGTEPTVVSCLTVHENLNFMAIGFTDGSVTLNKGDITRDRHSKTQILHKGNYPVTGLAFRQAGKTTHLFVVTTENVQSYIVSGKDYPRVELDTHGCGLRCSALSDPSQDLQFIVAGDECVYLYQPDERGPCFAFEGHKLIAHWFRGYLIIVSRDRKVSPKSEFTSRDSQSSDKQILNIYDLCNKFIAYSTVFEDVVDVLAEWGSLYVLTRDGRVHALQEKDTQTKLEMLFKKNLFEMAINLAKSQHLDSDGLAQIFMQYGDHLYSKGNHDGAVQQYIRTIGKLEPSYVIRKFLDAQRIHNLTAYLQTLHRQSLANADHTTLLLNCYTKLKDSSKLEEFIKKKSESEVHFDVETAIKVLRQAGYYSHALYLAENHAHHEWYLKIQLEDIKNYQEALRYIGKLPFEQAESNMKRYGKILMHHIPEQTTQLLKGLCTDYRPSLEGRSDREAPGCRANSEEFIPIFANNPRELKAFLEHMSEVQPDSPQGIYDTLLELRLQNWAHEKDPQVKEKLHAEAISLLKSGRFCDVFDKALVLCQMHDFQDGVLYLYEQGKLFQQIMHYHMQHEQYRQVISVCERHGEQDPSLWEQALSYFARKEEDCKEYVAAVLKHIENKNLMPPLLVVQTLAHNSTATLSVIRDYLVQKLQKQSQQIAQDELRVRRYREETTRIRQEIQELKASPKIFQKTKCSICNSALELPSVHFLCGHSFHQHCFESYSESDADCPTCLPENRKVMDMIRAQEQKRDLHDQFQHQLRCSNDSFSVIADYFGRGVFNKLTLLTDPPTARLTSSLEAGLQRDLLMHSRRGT
Chain of UniProt Q9Y5K5 (Q9Y5K5 whole entry, looked up): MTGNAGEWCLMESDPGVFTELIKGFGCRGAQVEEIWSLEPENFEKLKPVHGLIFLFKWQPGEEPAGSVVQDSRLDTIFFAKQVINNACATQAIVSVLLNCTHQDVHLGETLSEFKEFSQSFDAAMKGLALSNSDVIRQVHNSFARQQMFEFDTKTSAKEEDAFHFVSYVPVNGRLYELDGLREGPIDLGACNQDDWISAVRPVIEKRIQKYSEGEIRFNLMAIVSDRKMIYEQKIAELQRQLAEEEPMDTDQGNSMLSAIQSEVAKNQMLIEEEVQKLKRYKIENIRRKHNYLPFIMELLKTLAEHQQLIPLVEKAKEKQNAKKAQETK
Chain of UniProt O95801 (O95801 whole entry, looked up): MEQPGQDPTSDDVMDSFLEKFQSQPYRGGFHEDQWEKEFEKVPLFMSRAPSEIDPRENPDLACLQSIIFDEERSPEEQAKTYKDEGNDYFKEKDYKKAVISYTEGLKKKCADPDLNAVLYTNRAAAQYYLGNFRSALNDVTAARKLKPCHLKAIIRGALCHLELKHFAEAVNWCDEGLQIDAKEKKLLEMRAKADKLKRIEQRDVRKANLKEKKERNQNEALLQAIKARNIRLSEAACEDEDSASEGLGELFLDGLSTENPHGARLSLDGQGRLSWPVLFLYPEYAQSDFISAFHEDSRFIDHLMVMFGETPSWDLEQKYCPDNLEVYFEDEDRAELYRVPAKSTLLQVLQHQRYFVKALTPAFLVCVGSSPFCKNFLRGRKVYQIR

Target	log2 fold change (bafetinib)	log2 fold change [1]	log2 fold change (nilotinib)	log2 fold change [2]	log2 fold change (dasatinib)	log2 fold change [3]	log2 fold change [4]	log2 fold change [5]	log2 fold change (tipifarnib)	log2 fold change (mubritinib)
XRCC6 (UniProt P12956)	-0.003	0.032	-0.067	-0.248	-0.147	-0.07	-0.01	0.018	-0.104	0.043
VPS11 (UniProt Q9H270)	-0.033	0.006	-0.048	-0.006	-0.154	0.005	-0.016	-0.004	-0.093	0.027
TRMT61A (UniProt Q96FX7)	-0.051	0.047	0.036	0.046	0.011	-0.07	-0.11	-0.016	0.043	-0.125
TMEM208 (UniProt Q9BTX3)	-0.131	0.097	-0.101	0.092	-0.19	0.185	-0.024	0.01	-0.223	0.062
WARS2 (UniProt Q9UGM6)	-0.183	0.016	-0.086	-0.008	-0.147	0.047	0.022	-0.056	-0.046	-0.569 (active)
TMEM106B (UniProt Q9NUM4)	-0.094	0.035	-0.015	0.02	0.098	-0.007	0.083	–	0.029	0.023
USP9X (UniProt Q93008)	-0.016	0.071	-0.099	-0.056	-0.122	-0.004	-0.052	-0.021	-0.126	0.052
TXNRD1 (UniProt Q16881)	-0.012	-0.011	0.097	-0.013	-0.013	-0.002	0.067	0.021	-0.107	0.225 (active)
WDR47 (UniProt O94967)	0.042	0.004	0.02	-0.046	-0.036	0.067	0.002	0.033	0.039	-0.147
WDR37 isoform 2 (UniProt Q9Y2I8)	0.039	-0.093	-0.073	0.039	0.005	-0.05	-0.024	0.017	0.083	-0.021
UBA6	0.009	0.036	0.062	-0.137	-0.035	-0.024	0.016	-0.024	-0.075	0.228 (active)
TMEM9B (UniProt Q9NQ34)	-0.039	0.036	0.005	0.009	–	-0.015	0.051	0.164	-0.108	0.009
VTA1 (UniProt Q9NP79)	-0.035	0.081	-0.07	-0.011	-0.109	-0.005	0.035	0	-0.109	0.033
TMEM63B (UniProt Q5T3F8)	0.013	0.002	-0.008	-0.021	0.026	-0.061	0.006	0.004	0.008	0.047
TRABD (UniProt Q9H4I3)	0.202	-0.038	0.185	0.02	–	-0.093	0.145	-0.013	0.012	-0.032
UBE4B isoform 4 (UniProt O95155)	-0.003	0.053	-0.051	-0.011	-0.069	-0.024	-0.019	-0.011	-0.024	0.032
TSEN2 (UniProt Q8NCE0)	0.008	0.032	-0.05	-0.112	-0.132	-0.034	0.05	-0.013	-0.005	-0.16
TTC4 (UniProt O95801)	0.036	0.116	-0.034	-0.094	-0.137	0.003	0.019	0	-0.077	0.061
UPF3B (UniProt Q9BZI7)	0.108	0.055	-0.15	0.098	0.143	-0.085	-0.225	-0.24	0.106	-0.098
TMEM184C (UniProt Q9NVA4)	-0.132	-0.111	-0.007	-0.047	0.116	-0.009	0.15	-0.092	–	0.01
VPS16 (UniProt Q9H269)	0.041	0.178	-0.038	-0.071	-0.14	-0.022	-0.039	0.04	-0.078	0.083

Target	log2 fold change (bafetinib)	log2 fold change [1]	log2 fold change (nilotinib)	log2 fold change [2]	log2 fold change (dasatinib)	log2 fold change [3]	log2 fold change [4]	log2 fold change [5]	log2 fold change (tipifarnib)	log2 fold change (mubritinib)
TRMT10A (UniProt Q8TBZ6)	0.006	-0.022	0.005	-0.018	-0.059	-0.002	0.104	0.008	-0.022	0.05
TRAPPC6B (UniProt Q86SZ2)	-0.005	-0.024	-0.008	-0.027	-0.042	0.021	0.024	0.04	-0.028	0.045
UFM1 isoform 2 (UniProt P61960)	-0.061	0.089	-0.009	0.023	0.116	0.002	0.045	–	-0.016	-0.015
UBA52 (UniProt P62987)	0.285	-0.001	–	–	–	–	-0.343	-0.16	0.247	-0.115
VPS72 isoform 2 (UniProt Q15906)	-0.064	–	0.086	0.02	0.044	-0.024	-0.052	0.08	0.074	0.009
XAB2 (UniProt Q9HCS7)	–	–	–	–	-0.092	–	–	0.125	–	-0.151
TTI2 (UniProt Q6NXR4)	0.06	–	-0.028	-0.068	-0.005	0.077	-0.017	-0.007	-0.059	-0.063
WARS1 (UniProt G3V227)	0	–	–	–	-0.164	–	-0.42	–	–	–
UTP20 (UniProt O75691)	–	–	–	–	–	–	–	–	0.089	–
TUBA4A (UniProt C9JJQ8)	0.116	–	–	–	-0.082	–	0.012	–	0.047	–
UBAP2L (UniProt F8W726)	0.02	-0.049	0.151	0.063	–	-0.109	–	–	0.245	-0.032
UFM1 (UniProt P61960)	0.045	–	-0.011	0.025	-0.012	0.026	0.008	0.007	-0.061	0.087
TRIM4 (UniProt Q9C037)	0.039	-0.015	0.111	0.101	–	0.058	0.042	-0.138	-0.014	0.033
USP48 (UniProt Q86UV5)	0.045	–	-0.294	-0.495	–	-0.016	–	–	–	0.117
UTP3 (UniProt Q9NQZ2)	0.689 (active)	-0.048	–	–	0.168	–	-0.208	-0.132	0.212	-0.228
UBE2J2 isoform 3 (UniProt Q8N2K1)	0.037	-0.12	–	–	-0.154	–	0.013	–	0.041	–
TTC33 (UniProt Q6PID6)	0.049	0.181	–	–	0.043	–	-0.084	-0.069	-0.03	0.113
TMEM104 (UniProt Q8NE00)	–	0.172	0.019	-0.003	0.009	-0.013	0.066	0.095	0.035	-0.089
TXNRD1 isoform 7 (UniProt Q16881)	-0.124	0.001	–	–	-0.052	–	–	–	-0.051	–
UBE3B (UniProt Q7Z3V4)	-0.134	–	0.072	0.03	-0.028	0.116	-0.062	0.103	-0.112	–
ULBP1 (UniProt Q9BZM6)	–	–	–	–	0.083	–	0.068	-0.11	-0.097	0.004

Target	log2 fold change (bafetinib)	log2 fold change [1]	log2 fold change (nilotinib)	log2 fold change [2]	log2 fold change (dasatinib)	log2 fold change [3]	log2 fold change [4]	log2 fold change [5]	log2 fold change (tipifarnib)	log2 fold change (mubritinib)
TOM1 (UniProt O60784)	-0.288	-0.105	–	–	–	–	–	–	–	-0.222
XRCC1 (UniProt P18887)	–	0.019	–	–	0	–	0.123	0.063	–	–
UCHL5 isoform 3 (UniProt Q9Y5K5)	0.151	–	-0.104	0.076	–	-0.08	-0.052	-0.064	-0.085	0.049
TMEM128 (UniProt Q5BJH2)	-0.065	–	-0.008	0.003	-0.01	-0.031	0.061	-0.021	0.066	–
TRIQK (UniProt Q629K1)	-0.059	–	–	–	0.007	–	-0.007	-0.03	–	-0.002
TRPT1 isoform 4 (UniProt Q86TN4)	–	–	–	–	–	–	–	-0.011	–	0.041
VDAC1 (UniProt C9JI87)	-0.152	–	-0.009	-0.048	0.277	-0.106	-0.16	0.22	0.242	0.133
WARS1 (UniProt G3V5U1)	-0.569	–	–	–	–	–	–	–	–	-0.161
U2AF1L5 (UniProt P0DN76)	0.047	–	0.025	-0.669	-0.017	-0.108	–	–	–	0.173
WARS1 (UniProt G3V277)	-0.008	-0.116	-0.065	0.039	–	-0.034	–	–	–	0
TTC26	-0.04	–	–	–	–	–	–	0.04	–	–
TSC2 (UniProt P49815)	-0.024	0.109	–	–	–	–	0.066	0.047	0.019	-0.048
UBXN8 (UniProt O00124)	-0.112	-0.086	–	–	-0.056	–	0.017	-0.439	0.048	–
TRIM5 (UniProt Q9C035)	–	–	–	–	-0.088	–	0.013	0.133	–	–
WDR75 (UniProt Q8IWA0)	0.019	–	-0.214	0.041	0.085	0.109	-0.252	-0.045	-0.021	-0.329
TOM1L2 (UniProt Q6ZVM7)	–	–	-0.047	-0.127	-0.091	-0.125	0.028	–	–	–
TMEM179B (UniProt Q7Z7N9)	-0.074	-0.065	0.046	-0.018	–	-0.013	0.154	0.019	0.167	-0.025
WDR46, A0A0G2JJL1	0.339	–	-0.094	0.202	0.381	0.105	–	–	0.171	-0.051
TVP23C (UniProt Q96ET8)	–	0.033	–	–	0.056	–	-0.116	–	0.041	0.04
